From the supplement of paper PMC10127200 come the findings set out here.

Structures can show the parent of a compound that is named as a salt.

In this assay the test system is OVCAR4. Put plainly: Euclidean distance of Cell Painting phenotypic profile (signed KS, 77 features) to DMSO centroid (dimensionless distance); 5 or 10 uM (library dependent); higher = stronger phenotypic change vs DMSO (phenoactivity). The conditions noted are these: 48 h. In a few lines: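 Five cancer lines, together with a healthy fibroblast line, received library compounds for 48 h at a library-dependent 10 or 5 uM and 0.1% DMSO final. Harmony then derived 77 features from confocal 20X images (9 fields/well) of the stained cells, scoring each as a signed Kolmogorov-Smirnov statistic against same-plate vehicle wells. After plate-position correction, correlation weighting and replicate averaging at the top dose, phenoactivity was taken as each profile's Euclidean distance to the median vehicle profile.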
Turning to `CN1C(=O)[C@@H](NC(=O)c2n[nH]c(Cc3ccccc3)n2)COc2ccccc21`, the Euclidean distance worked out at 1.12.
The value for `CN(C)CCN(Cc1ccc(Cl)cc1)c1ccccn1` [Chloropyramine hydrochloride] was 1.1.
`CCCN(CCC)C(=O)C1=Cc2ccc(-c3ccc(C(=O)N4CCCC4)cc3)cc2N=C(N)C1` [Motolimod (VTX-2337)]: the Euclidean distance was 2.2.
